Reference: PubChem BioAssay (EPA / NIEHS)
Active and inactive are the calls of the source. How the source made its calls: active means hit-call score of the fitted dose curve at least 0.9, where 1 is the maximum; inactive means score below 0.9.

read-out: Cytochrome P450 (CYP1A1), CYP1A1 (gene 1543); assay: LTEA_HepaRG_CYP1A1: Life Technologies and Expression Analysis (LTEA) Assay for Cytochrome P450 (CYP1A1) using HepaRG (AID 2283454); settings: mRNA level, 48 h; actives raise or lower the signal
Description: LTEA_HepaRG is a cell based, multiplexed-readout assay that uses HepaRG, a human liver cell line, with measurements taken at 48 hours after chemical dosing on a 96-well plate.LTEA_HepaRG_CYP1A1 is one of 102 assay component(s) measured in the LTEA HepaRG cell culture assay. It is a marker of NR mediated metabolism.Data from the assay component LTEA_HepaRG_CYP1A1 was analyzed into 1 endpoint. This assay endpoint, LTEA_HepaRG_CYP1A1, was analyzed with bidirectional fitting relative to DMSO as the negative control and baseline of activity. Using a type of inducible reporter, measures of mRNA induction for gain or loss-of-signal activity can be used to understand regulation of transcription factor activity. To generalize the intended target to other relatable targets, this assay endpoint is annotated to the cyp intended target family, where the subfamily is xenobiotic metabolism.
A total of 1060 chemcials from the ToxCast library were tested in eight-point concentration-response experiments. Cell culture and cytotoxicity assays were conducted at Thermo Fisher Scientific's Custom Services facility (Madison, WI). A single lot of human HepaRG cells (Thermo Fisher Scientific, Frederick, MD) was used for the cell culture experiments. 96-well format collagen type I coated plates of human HepaRG cells were prepared using established methods. Briefly, cryopreserved HepaRG cells were thawed, plated at a density of approximately 100,000 cells/well in HepaRG Thaw, Plate, and General Purpose media (HPRG770, Thermo Fisher Scientific), and incubated for 48 hours. 0.5% DMSO was selected as vehicle control to balance the requisite need of DMSO in HepaRG cultures to maintain differentiation (for example, baseline metabolism, proportions of hepatocytes vs. cholangiocytes), while enabling further hepatic receptor pathway activation (for example, PXR and CAR) in response to chemical exposure. 48 hours after plating, the culture medium was replaced with HepaRG Serum-Free Incudtion Media. Cells were exposed to each test chemical in duplicate and maintained in CO2 incubators for another 48 hours. Chemical plates were thawed to room temperature and 200x concentrations of treatment groups were prepared. 8-point conentration-reponse curves were made with the highest exposure at 100 uM, followed by half-log dilutions, all in 0.5% DMSO. Each test plate contained variouse controls, induction positive controls (1mM phenobarbital), cytotoxicity positive controls ([…] aflatoxin B1), vehicle controls (0.5% DMSO), and total lysis controls (0.5% DMSO). Cell morphology images were taken using an Essen IncuCyte FLR automated microscope, with six 96-well plates imaged in about 24 minutes. Images were captured and exported and JPEG files. Spent culture media was transfered to black-well plates for the LDH assay, and remaining media was sorted at -80 C for later use. Cells were treated with RLT buffer and frozen until shipped for gene expression analysis. Total RNA was isolated from the cell suspension in 75 uL of Buffer RLT (Qiagen, Germantown, MD 20874) by Quintiles/Expression Analysis (Durham, NC) using a custom isolation procedure. Total RNA from each plate well was transferred to a preamplification plate. Fluidigm's 96.96 Dynamic ArrayTM (Fluidigm, Amsterdam, the Netherlands) technology was used for gene expression analyses by quantitative reverse transcription polymerase chain reaction (qRT-PCR, performed by Quintiles/Expression Analysis, Durham, NC)89. Standard TaqManTM Assays (Applied Biosystems/ThermoFisher Scientific, Foster City, CA) were used to assess the expression of 93 genes selected based on their selectivity and sensitivity to important hepatic receptors known to be modulated by environmental chemicals; importance in human hepatocyte functionality; and hepatotoxicity. […]

SMILES	AC50	outcome
CCCCCCCC=O	50 µM (active)	–
Cc1oc(-c2ccccc2)nc1CCOc1cccc2c1ccn2CCC(=O)O	–	inactive
Cc1ccc(C(C)C)c(O)c1	–	inactive
Cc1c(C(=O)O)c(O)cc2c1C(=O)c1c(O)c([C@@H]3O[C@H](CO)[C@@H](O)[C@H](O)[C@H]3O)c(O)c(O)c1C2=O	–	inactive
Cc1ccccc1Cl	50 µM (active)	–
Cc1ccc(N(C)C)cc1	22.6 µM (active)	–
Cc1nc(C)nc(N2C[C@@H](C)N(c3ccnc([C@@H](C)O)n3)[C@@H](C)C2)n1	–	inactive
CC(=O)OC/C=C(\C)CCC=C(C)C	–	inactive
COc1ccc(S(=O)(=O)N2C(=O)[C@@](c3ccccc3OC)(N3C[C@H](O)C[C@H]3C(=O)N(C)C)c3cc(Cl)ccc32)c(OC)c1	–	inactive
CC(C)c1ccc(C(=O)N=C(N)N)cc1S(C)(=O)=O	0.6 µM (active)	–
Cc1ccc(Cl)cc1	–	inactive
CCOc1ccc2c(c1)C(C)=CC(C)(C)N2	17.5 µM (active)	–
COc1ccc(C)cc1N	–	inactive
CNCc1cc(F)ccc1Oc1ccc(Cl)c(Cl)c1	–	inactive
NS(=O)(=O)c1cc2c(cc1Cl)NCNS2(=O)=O	–	inactive
c1cc(-c2ccncc2)ccn1	50 µM (active)	–
Oc1ccc2c(c1)OC[C@@H](N1CCC(O)(c3ccc(F)cc3)CC1)[C@H]2O	–	inactive
CC1(C)CC(N=C=O)CC(C)(CN=C=O)C1 (stereo not given)	–	inactive
CN[C@H]1CC[C@@H](c2ccc(Cl)c(Cl)c2)c2ccc(S(N)(=O)=O)cc21	76.5 µM (active)	–
Cc1cccc([N+](=O)[O-])c1C	–	inactive

SMILES	AC50	outcome
FC(F)(F)C(F)(F)C(F)(F)C(F)(F)C(F)(F)C(F)(F)CCI	–	inactive
O=c1c(O)c(-c2ccc(O)c(O)c2)oc2cc(O)cc(O)c12	0.634 µM (active)	–
Clc1cc(Cl)c(Cl)cc1Cl	50 µM (active)	–
CCOC(=O)CCC(=O)OCC	–	inactive
CNC(=O)[C@H]1O[C@@H](n2cnc3c(NCc4cc(Cl)ccc4OCc4cc(C)no4)ncnc32)[C@H](O)[C@@H]1N	–	inactive
CCCCCCCCCCC	50 µM (active)	–
O=C(O)CCCCC(=O)O	73.7 µM (active)	–
O=C(N[C@@H](Cc1ccccc1)[C@@H](O)C(=O)N1C[C@@H](O)[C@@H](O)C1)c1cc2cc(Cl)ccc2[nH]1	50 µM (active)	–
Nc1ccc2c(c1)C(=O)c1ccccc1C2=O	6.31 µM (active)	–
CC1(C)NC(=O)NC1=O	–	inactive
OC[C@@H](O)[C@@H](O)[C@H](O)[C@H](O)CO	–	inactive
CCCCCCOCCO	50 µM (active)	–
CCCCN(CCCC)CCCC	–	inactive
CCCc1cc(=O)[nH]c(=S)[nH]1	50 µM (active)	–
CCCCCCCCCCO	–	inactive
CCCCCC(=O)O	70 µM (active)	–
NCCO	50 µM (active)	–
COCCOC[C@H](CC1(C(=O)NC2CCC(C(=O)O)CC2)CCCC1)C(=O)Oc1ccc2c(c1)CCC2 (stereo not given in full)	–	inactive
CCCCCCC(=O)OCC	33.1 µM (active)	–
O=C(O)Cc1ccccc1Nc1c(Cl)cccc1Cl	76.4 µM (active)	–
